Experimental data taken from the supplement of paper PMC10849652.
Targets with a hit are over-represented here; the source holds about 7,900 in all. About 0.6% of all pairs of compound and target were hits.

What follows are targets tested with C1=CC(=CC=C1C2=NC3=C(N2)C=C(C=C3)C(=O)N)OC4=CC=C(C=C4)Cl (assay: log2 fold change, soluble protein after heating vs DMSO (PISA); higher = thermal stabilisation; K562 cells, 10 uM, 30 min; active = over 0.2 and 3.5 SD of the protein, either way, in both replicates (recomputed)).
Outline: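 K562 cells at 2×10^6 cells/mL were given 10 μM compound for 30 min. Aliquots then went through 3 min of heating across 48°C-58°C, were pooled, and were extracted in PBS with 0.5% NP-40 at 4°C, and the supernatant after 21,000xg for 90 min was quantified by TMTpro 16plex LC-MS/MS with channel sums equalised. Thermal stability relative to control samples, from duplicates, is given as log2 fold change.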

UniProt Q9UPN7, sequence (Q9UPN7 whole entry, looked up): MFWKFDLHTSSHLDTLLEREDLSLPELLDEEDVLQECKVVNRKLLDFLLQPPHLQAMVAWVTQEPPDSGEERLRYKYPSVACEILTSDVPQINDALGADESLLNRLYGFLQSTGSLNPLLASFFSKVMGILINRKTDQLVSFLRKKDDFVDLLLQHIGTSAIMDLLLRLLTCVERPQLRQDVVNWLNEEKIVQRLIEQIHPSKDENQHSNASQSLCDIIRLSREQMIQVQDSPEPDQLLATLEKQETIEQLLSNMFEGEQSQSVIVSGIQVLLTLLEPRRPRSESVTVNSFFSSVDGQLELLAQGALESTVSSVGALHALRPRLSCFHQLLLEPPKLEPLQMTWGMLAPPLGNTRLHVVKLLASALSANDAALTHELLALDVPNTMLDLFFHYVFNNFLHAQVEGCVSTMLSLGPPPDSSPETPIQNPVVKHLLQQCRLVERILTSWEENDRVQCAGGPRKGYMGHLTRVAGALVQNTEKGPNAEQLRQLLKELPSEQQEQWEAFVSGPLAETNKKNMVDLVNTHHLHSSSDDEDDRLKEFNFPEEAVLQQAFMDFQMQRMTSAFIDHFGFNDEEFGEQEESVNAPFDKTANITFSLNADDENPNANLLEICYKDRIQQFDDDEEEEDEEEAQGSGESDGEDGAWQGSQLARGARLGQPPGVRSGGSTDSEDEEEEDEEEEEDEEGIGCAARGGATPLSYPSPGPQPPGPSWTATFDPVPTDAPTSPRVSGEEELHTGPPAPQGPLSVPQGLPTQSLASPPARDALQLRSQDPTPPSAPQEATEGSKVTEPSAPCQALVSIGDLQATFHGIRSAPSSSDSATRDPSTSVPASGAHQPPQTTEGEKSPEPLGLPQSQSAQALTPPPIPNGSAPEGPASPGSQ
UniProt P54619, sequence (P54619 whole entry, looked up): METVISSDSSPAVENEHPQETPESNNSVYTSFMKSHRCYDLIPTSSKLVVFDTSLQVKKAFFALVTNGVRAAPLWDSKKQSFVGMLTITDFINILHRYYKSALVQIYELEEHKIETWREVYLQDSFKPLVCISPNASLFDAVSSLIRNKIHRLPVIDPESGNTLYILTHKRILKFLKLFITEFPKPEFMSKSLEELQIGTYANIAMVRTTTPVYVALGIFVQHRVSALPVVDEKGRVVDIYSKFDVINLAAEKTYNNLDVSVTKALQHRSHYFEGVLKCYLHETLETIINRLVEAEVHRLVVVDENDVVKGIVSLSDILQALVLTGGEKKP
UniProt O60925, sequence (O60925 whole entry, looked up): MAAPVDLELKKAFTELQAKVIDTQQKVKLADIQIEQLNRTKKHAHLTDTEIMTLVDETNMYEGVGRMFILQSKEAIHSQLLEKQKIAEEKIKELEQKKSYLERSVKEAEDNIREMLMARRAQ
UniProt Q15257, sequence (Q15257 whole entry, looked up): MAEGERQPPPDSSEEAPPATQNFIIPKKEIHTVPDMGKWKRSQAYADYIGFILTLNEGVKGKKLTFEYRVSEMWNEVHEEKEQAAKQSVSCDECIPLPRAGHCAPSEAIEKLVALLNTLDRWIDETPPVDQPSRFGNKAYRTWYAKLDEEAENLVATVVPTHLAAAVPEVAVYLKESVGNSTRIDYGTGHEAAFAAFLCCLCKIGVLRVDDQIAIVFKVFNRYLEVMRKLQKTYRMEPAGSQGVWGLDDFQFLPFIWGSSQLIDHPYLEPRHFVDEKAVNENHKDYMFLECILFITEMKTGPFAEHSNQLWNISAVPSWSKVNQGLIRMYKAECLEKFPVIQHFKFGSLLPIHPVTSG
UniProt O96011, sequence (O96011 whole entry, looked up, change not shown): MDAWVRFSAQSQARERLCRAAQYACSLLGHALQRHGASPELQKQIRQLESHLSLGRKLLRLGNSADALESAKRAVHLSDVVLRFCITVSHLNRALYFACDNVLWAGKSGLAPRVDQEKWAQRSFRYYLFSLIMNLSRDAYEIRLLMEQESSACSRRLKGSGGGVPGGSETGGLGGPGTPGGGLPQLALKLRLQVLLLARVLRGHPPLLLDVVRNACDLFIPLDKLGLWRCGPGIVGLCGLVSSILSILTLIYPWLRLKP
UniProt Q05655, sequence (Q05655 whole entry, looked up): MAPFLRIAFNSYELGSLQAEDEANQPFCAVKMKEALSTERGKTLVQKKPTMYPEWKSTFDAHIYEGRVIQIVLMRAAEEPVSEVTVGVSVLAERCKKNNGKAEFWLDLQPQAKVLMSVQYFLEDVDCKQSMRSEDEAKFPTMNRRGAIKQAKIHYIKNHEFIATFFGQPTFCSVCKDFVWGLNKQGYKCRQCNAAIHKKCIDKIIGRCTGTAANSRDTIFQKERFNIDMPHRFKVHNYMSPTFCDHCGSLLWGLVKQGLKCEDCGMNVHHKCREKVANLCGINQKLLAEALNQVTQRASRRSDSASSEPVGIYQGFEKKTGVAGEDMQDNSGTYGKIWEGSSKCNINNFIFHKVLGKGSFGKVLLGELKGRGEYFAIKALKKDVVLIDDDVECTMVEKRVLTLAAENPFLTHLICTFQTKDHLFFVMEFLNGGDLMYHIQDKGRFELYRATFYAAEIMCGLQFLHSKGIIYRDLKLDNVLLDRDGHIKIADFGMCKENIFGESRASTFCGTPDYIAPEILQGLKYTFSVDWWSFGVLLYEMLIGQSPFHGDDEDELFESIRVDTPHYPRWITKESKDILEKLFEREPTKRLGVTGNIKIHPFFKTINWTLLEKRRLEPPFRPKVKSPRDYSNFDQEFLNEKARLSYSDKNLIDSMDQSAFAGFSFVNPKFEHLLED
UniProt Q9NW08, sequence (Q9NW08 whole entry, looked up): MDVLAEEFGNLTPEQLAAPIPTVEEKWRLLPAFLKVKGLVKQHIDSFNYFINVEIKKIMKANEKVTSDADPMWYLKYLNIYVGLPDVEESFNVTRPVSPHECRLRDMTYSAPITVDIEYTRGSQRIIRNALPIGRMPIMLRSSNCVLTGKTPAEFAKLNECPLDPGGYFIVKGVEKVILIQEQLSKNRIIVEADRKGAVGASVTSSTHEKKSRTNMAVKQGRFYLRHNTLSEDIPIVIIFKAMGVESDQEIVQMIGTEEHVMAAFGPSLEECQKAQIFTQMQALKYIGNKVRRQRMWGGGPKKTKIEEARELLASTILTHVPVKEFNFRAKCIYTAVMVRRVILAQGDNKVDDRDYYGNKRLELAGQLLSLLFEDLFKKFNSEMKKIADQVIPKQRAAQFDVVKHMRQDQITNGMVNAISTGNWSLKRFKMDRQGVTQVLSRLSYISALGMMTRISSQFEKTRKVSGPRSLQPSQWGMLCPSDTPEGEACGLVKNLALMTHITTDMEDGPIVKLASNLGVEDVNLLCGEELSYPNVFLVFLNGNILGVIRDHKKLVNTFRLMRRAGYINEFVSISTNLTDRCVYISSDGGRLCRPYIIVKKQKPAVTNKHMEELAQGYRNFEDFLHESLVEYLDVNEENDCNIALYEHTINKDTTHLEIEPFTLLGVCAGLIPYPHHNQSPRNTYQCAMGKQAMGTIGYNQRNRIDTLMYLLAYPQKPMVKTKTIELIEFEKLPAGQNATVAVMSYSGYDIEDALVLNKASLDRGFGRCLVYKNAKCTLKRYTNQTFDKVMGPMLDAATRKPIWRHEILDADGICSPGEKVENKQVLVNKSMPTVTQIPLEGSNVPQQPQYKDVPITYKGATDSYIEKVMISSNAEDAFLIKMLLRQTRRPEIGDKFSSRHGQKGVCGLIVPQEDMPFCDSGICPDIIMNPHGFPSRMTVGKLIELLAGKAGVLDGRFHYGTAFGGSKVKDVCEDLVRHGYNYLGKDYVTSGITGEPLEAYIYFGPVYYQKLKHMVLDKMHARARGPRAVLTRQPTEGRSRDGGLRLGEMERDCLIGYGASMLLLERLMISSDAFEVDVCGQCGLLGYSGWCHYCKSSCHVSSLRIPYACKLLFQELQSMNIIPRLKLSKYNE
UniProt O15162, sequence (O15162 whole entry, looked up): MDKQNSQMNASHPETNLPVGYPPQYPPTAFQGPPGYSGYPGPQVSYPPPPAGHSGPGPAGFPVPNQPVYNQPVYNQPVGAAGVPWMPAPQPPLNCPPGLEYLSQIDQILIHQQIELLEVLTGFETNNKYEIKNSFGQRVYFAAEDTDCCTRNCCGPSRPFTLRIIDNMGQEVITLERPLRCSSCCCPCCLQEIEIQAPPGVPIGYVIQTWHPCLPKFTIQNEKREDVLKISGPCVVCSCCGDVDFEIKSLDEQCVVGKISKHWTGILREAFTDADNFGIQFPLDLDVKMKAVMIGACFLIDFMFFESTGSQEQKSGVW
UniProt P0CAP2, sequence (P0CAP2 whole entry, looked up): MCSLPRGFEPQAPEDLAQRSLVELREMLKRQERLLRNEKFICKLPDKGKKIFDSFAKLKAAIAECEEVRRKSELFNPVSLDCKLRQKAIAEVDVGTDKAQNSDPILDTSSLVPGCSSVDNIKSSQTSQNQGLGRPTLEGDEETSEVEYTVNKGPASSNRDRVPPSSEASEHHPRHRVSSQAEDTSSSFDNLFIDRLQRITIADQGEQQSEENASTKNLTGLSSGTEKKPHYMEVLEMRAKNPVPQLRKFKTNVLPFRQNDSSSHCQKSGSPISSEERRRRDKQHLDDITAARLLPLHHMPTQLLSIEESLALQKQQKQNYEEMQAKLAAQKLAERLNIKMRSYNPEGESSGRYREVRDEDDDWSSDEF
UniProt Q15365, sequence (Q15365 whole entry, looked up): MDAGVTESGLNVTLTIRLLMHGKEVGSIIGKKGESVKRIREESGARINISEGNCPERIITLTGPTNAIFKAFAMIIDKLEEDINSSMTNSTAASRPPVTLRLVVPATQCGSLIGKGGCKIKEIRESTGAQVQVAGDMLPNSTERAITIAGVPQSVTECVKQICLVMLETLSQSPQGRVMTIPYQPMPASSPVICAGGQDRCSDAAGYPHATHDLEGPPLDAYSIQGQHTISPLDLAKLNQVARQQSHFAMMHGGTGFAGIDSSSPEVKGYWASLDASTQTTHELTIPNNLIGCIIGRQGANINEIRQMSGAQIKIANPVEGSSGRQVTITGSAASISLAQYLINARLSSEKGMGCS
UniProt Q9Y2Y1, sequence (Q9Y2Y1 whole entry, looked up): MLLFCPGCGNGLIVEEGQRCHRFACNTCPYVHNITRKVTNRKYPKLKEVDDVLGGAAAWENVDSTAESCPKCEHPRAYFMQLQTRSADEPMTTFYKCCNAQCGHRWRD

Target	log2 fold change
PTPA (UniProt Q15257)	0.127 (inactive)
PLSCR1 (UniProt O15162)	0.077 (inactive)
POLR2M (UniProt P0CAP2)	0.004 (inactive)
PEX11B (UniProt O96011)	-0.001 (inactive)
PSMD1 (UniProt Q99460)	0.021 (inactive)
PLCB3 (UniProt Q01970)	0.023 (inactive)
PRKCD (UniProt Q05655)	0.065 (inactive)
PIR (UniProt O00625)	0.464 (active)
PFDN1 (UniProt O60925)	0.07 (inactive)
POLR3B (UniProt Q9NW08)	-0.09 (inactive)
PPP2R5E (UniProt Q16537)	-0.061 (inactive)
PRPF40A (UniProt O75400)	0.012 (inactive)
PC (UniProt P11498)	0.056 (inactive)
PCBP2 isoform 3 (UniProt Q15366)	-0.039 (inactive)
PNN (UniProt Q9H307)	0.024 (inactive)
PTTG1 (UniProt O95997)	0.029 (inactive)
POLR2K (UniProt P53803)	0.127 (inactive)
PAK4 (UniProt O96013)	-0.04 (inactive)

Target	log2 fold change
PRPF38A (UniProt Q8NAV1)	0.049 (inactive)
PRKACA (UniProt P17612)	-0.016 (inactive)
POLR3K (UniProt Q9Y2Y1)	0.007 (inactive)
PRKAR1B (UniProt P31321)	0.013 (inactive)
PRPF3 (UniProt O43395)	-0.02 (inactive)
PLCL1 (UniProt Q15111)	0.095 (inactive)
PI4K2A (UniProt Q9BTU6)	0.019 (inactive)
PELP1 (UniProt Q8IZL8)	0.008 (inactive)
PDE12 (UniProt Q6L8Q7)	0.027 (inactive)
PRKAA1 isoform 2 (UniProt Q13131)	0.045 (inactive)
PDE4A (UniProt P27815)	0.024 (inactive)
PDCD6IP (UniProt Q8WUM4)	-0.044 (inactive)
PCBP1 (UniProt Q15365)	-0.031 (inactive)
PRKAG1 isoform 3 (UniProt P54619)	-0.012 (inactive)
PPP6R1 (UniProt Q9UPN7)	-0.004 (inactive)
PIK3CB (UniProt P42338)	-0.022 (inactive)
PIK3C3 (UniProt Q8NEB9)	-0.005 (inactive)
PIP4K2A (UniProt P48426)	-0.058 (inactive)
